Source: PubChem BioAssay (NCI)
This is part of a sample that, as a whole, favours compounds with a hit. Of some 83,000 tested, about 20% had one in any assay.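 Activity criterion: percent growth below 10, measured after cells in 96-well plates were exposed to a single compound concentration for 48 hours.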 Activity calls are given as the source filed them.

Columns and labels:
Assay in all cases: NCI-60 one-dose screen, 48 h (100 = growth as untreated, 0 = no growth, -100 = all killed)
Details in all cases: 10 µM
SK-MEL-2 melanoma = tested on: SK-MEL-2 melanoma
EKVX NSCLC = tested on: EKVX NSCLC
SN12C renal = tested on: SN12C renal
UO-31 renal = tested on: UO-31 renal
TK-10 renal = tested on: TK-10 renal
ACHN renal = tested on: ACHN renal
CAKI-1 renal = tested on: CAKI-1 renal
A498 renal = tested on: A498 renal
CCRF-CEM leukemia = tested on: CCRF-CEM leukemia
MOLT-4 leukemia = tested on: MOLT-4 leukemia

Measured: growth

c1ccc(CCCCc2ccc3ccccc3n2)cc1
inactive: SK-MEL-2 melanoma 94.3% | EKVX NSCLC 98.1% | SN12C renal 105% | UO-31 renal 91.4% | TK-10 renal 90.2% | ACHN renal 103% | CAKI-1 renal 99.4% | A498 renal 94.5% | CCRF-CEM leukemia 99.8% | MOLT-4 leukemia 97.3%

O=C1/C=C/[C@@H](O)[C@@H]2C[C@@H](O)C[C@H]2/C=C/CCC[C@@H](C(F)(F)F)O1
inactive: SK-MEL-2 melanoma 86.3% | EKVX NSCLC 90.4% | SN12C renal 90.3% | UO-31 renal 47.6% | TK-10 renal 73.7% | ACHN renal 98.3% | CAKI-1 renal 98.4% | A498 renal 84.8% | CCRF-CEM leukemia 92.2% | MOLT-4 leukemia 84.7%

O=C(COc1cccc(/C=C2\CSc3ccccc3C2=O)c1)c1ccc(Cl)cc1
inactive: EKVX NSCLC 68.1% | A498 renal 54%
active: SK-MEL-2 melanoma -71.6% | SN12C renal -6.61% | UO-31 renal -79% | TK-10 renal -4.52% | ACHN renal -65.6% | CAKI-1 renal -65.2% | CCRF-CEM leukemia -51.6% | MOLT-4 leukemia -67.3%

COc1ccc(C(=O)COc2cccc(/C=C3\Cc4ccccc4C3=O)c2)cc1
inactive: SK-MEL-2 melanoma 51.8% | EKVX NSCLC 87.8% | SN12C renal 92.7% | UO-31 renal 12.1% | TK-10 renal 111% | ACHN renal 95.8% | CAKI-1 renal 76.4% | A498 renal 94.7% | CCRF-CEM leukemia 80.8% | MOLT-4 leukemia 85.8%

Nc1ccc(CC[C@H]2CCC/C=C/[C@@H]3C[C@H](O)C[C@H]3[C@H](O)/C=C/C(=O)O2)cc1
inactive: ACHN renal 10%
active: SK-MEL-2 melanoma -25.9% | EKVX NSCLC 8.9% | SN12C renal 7.47% | UO-31 renal 2.24% | TK-10 renal -53.8% | CAKI-1 renal 7.49% | A498 renal -32.4% | CCRF-CEM leukemia -3.7% | MOLT-4 leukemia -18.8%

Oc1cccc(-c2nc3sccn3c2-c2ccncn2)c1
inactive: SK-MEL-2 melanoma 83.7% | EKVX NSCLC 92.8% | SN12C renal 92.1% | UO-31 renal 76.8% | TK-10 renal 123% | ACHN renal 97.8% | CAKI-1 renal 69.8% | A498 renal 119% | CCRF-CEM leukemia 94.1% | MOLT-4 leukemia 101%

CCOC(=O)C1=CSC2=NC3=C(CCC/C3=C\c3cc(OC)c(OC)c(OC)c3)C(c3cc(OC)c(OC)c(OC)c3)N12 (stereo not given)
inactive: SK-MEL-2 melanoma 106% | EKVX NSCLC 95.1% | SN12C renal 54.4% | UO-31 renal 69.9% | TK-10 renal 84.7% | ACHN renal 45.9% | CAKI-1 renal 66.3% | A498 renal 78.4% | CCRF-CEM leukemia 16.8% | MOLT-4 leukemia 52.7%

COc1ccc(Cl)cc1Nc1nc(C(F)(F)F)ccc1C(=O)N/N=C/c1cc(OC)c(OC)c(OC)c1
active: SK-MEL-2 melanoma 9.11% | CCRF-CEM leukemia 9.22% | MOLT-4 leukemia 9.62%
inactive: EKVX NSCLC 32.6% | SN12C renal 25.1% | UO-31 renal 15.4% | TK-10 renal 20.2% | ACHN renal 16% | CAKI-1 renal 27.6% | A498 renal 26.8%

O=C1CSC(=S)N1/N=C/c1ccc(Cl)s1
inactive: SK-MEL-2 melanoma 98.6% | EKVX NSCLC 101% | SN12C renal 95.8% | UO-31 renal 79.3% | TK-10 renal 118% | ACHN renal 98.4% | CAKI-1 renal 100% | A498 renal 103% | CCRF-CEM leukemia 98.6% | MOLT-4 leukemia 102%
